G9a inh – qHTS Assay for Inhibitors of Histone Lysine Methyltransferase G9a | G9a H3K9 monomethylation, AlphaScreen, 2 h | Potency, µM (series often up to 102 µM), inactives show top-dose activity, negative = inhibition, most hits filed as inhibitors | 8.8% of 350,000 active; also: potency is read from the fitted curve at half-maximal effect; % is scaled to controls: 0 for no effect and ±100 for the full control effect; nearly all actives have a fitted effect of over 75% in size
Target sequence (Q96KQ7 913-1193 limits assumed): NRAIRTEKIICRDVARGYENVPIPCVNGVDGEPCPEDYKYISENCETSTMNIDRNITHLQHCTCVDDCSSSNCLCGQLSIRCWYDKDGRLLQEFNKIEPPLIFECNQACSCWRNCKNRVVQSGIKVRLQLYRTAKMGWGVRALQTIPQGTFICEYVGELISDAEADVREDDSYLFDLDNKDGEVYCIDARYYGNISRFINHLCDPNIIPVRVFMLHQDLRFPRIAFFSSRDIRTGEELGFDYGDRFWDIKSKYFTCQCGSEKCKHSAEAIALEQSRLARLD
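Step 1: enzyme (final 20 nM) with compound, 15 min RT. Step 2: substrate peptide 500 nM and SAM 20 uM, 2 h RT. Step 3: anti-H3K9me1 antibody and AlphaScreen beads, 10 min, then plate read.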
ALDH1A1 inh – qHTS Assay for Inhibitors of Aldehyde Dehydrogenase 1 (ALDH1A1); Purified ALDH1A1, NADH fluorescence, propionaldehyde substrate; Potency, µM (series often up to 75.3 µM), inactives show at the highest dose activity, negative = inhibition, usual class: inhibitors; AID 1030, 2008; 7.3% of 220,000 active; active = well fitted inhibition curve with a large enough effect, not every such curve was filed as active; inconclusive = small, poorly fitted or top-dose-only effect, or another doubt; inactive = no such curve, though single readings can be large or run the other way;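 also: potency is read from the fitted curve at half-maximal effect; plate controls were no enzyme wells and a reference inhibitor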
Target sequence (P00352 whole entry, looked up): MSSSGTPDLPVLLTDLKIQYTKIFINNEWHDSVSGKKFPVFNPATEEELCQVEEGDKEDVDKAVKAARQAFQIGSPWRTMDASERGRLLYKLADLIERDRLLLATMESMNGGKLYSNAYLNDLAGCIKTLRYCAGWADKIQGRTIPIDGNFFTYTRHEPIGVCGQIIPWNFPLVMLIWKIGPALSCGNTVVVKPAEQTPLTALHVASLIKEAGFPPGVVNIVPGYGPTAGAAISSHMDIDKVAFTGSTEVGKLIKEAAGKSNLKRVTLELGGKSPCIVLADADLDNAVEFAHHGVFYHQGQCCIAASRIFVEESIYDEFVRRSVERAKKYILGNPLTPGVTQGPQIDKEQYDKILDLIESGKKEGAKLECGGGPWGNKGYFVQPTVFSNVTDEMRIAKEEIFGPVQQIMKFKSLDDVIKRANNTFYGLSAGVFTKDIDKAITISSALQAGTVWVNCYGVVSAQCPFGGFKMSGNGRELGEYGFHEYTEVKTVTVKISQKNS
miR-21 act – qHTS Assay for Modulators of miRNAs and/orActivators of miR-21. HeLa miR-21 FLuc reporter, luciferase, 48 h. Potency, µM (titrated, usually from 38.3 µM), for the others: top-dose activity change, positive = activation, most hits filed as activators. 340,000 tested, under 10 active. AID 2288, 2010;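 also: % of control where 0% means no effect; miR-21 action dims this reporter so a rising signal means less miR-21 action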
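Compounds were titrated across several concentrations (up to approximately 40 uM) and incubated 48 hours with HeLa miR-21-FLuc reporter cells (miR-21 target sequence downstream of FLuc, endogenous miR-21). Readout was firefly luciferase luminescence after lytic detection reagent.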
Sfp PPTase inh – qHTS Assay for Inhibitors of Bacillus subtilis Sfp phosphopantetheinyl transferase (PPTase). Potency, µM, without a hit: largest response in the series, negative = inhibition, hits mostly inhibitors. Biochemical Sfp PPTase activity, qHTS. 3.5% of 310,000 active. 4'-phosphopantetheinyl transferase ffp (Bacillus subtilis), Q9F4F7;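 also: the enzyme is Sfp with the accession as filed and its product quenches rhodamine fluorescence; potency is read from the fitted curve at half-maximal effect; 0% = enzyme reaction without inhibitor and -100% = no enzyme wells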
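Compounds were incubated with enzyme (final 15 nM) for 15 min at room temperature before substrate addition started the reaction. Fluorescence at 525 nm excitation, 598 nm emission was recorded immediately and after 30 minutes.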
KDM4E inh – qHTS Assay for Inhibitors of Human Jumonji Domain Containing 2E (JMJD2E) | Lysine-specific demethylase 4E (Homo sapiens), B2RXH2 | JMJD2E catalytic domain, FDH-coupled NADH fluorescence (FDH is formaldehyde dehydrogenase) | Potency, µM (titrated, usually from 57.1 µM), for inactives: at the top dose activity change, negative = inhibition, actives largely listed as inhibitors | 1.6% of 230,000 active | AID 2147, 2009; active = well fitted inhibition curve with a large enough effect, not every such curve was filed as active; inconclusive = small, poorly fitted or top-dose-only effect, or another doubt; inactive = no such curve, though single readings can be large or run the other way;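 also: potency is read from the fitted curve at half-maximal effect; 0% = wells with enzyme and -100% = buffer wells without enzyme; nearly all actives have a fitted effect of over 50% in size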
Lamin A splicing – qHTS Assay for Modulators of Lamin A Splicing; HeLa LMNA splicing GFP/RFP minigene ratio, 48 h; Potency, µM (top dose mostly 46.1 µM), for inactives: at the highest dose ratio change, negative = inhibition, actives largely listed as inhibitors; 0.01% of 200,000 active; AID 1487, 2009; active = well fitted inhibition curve with a large enough effect in the signal ratio, with a control signal flat, not every such curve was filed as active; inconclusive = small, poorly fitted or top-dose-only effect, or effect the other way, or a change in a side signal; the % refers to the signal ratio; also: potency is read from the fitted curve at half-maximal effect; % is scaled to controls: 0 for no effect and ±100 for the full control effect
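Read-out is the ratio of GFP to DsRed2 object intensity, acquired by 488 nm laser-scanning cytometry on HeLa lamin A-EGFP minigene reporter cells. Compound incubation 48 hrs at 37 °C in Opti-MEM with 2% FBS; DMSO 0.5% final.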
* hit, by the source's call; ? = inconclusive; . = not tested or not shown; ! = not active in a repeat; [ ] = another dose, or the depositor's remark. In the library only some 13% were active in any assay of this set; here they are far more common. Unless noted, calls follow the shape of the dose curve; as a rule, active = well fitted curve in the direction sought with a large enough effect; inconclusive = small, poorly fitted or top-dose-only effect, or another doubt; inactive = no such curve, though single readings can be large; an effect the other way counts as inactive or inconclusive.

SMILES	G9a inh	ALDH1A1 inh	miR-21 act	Sfp PPTase inh	KDM4E inh	Lamin A splicing
Cc1ccc(NC(=O)/C=C\C(=O)NCC(=O)O)cc1	10µM*	28µM*	-2%	71µM*	-2%	8%[9.22 µM]
Cc1ccc(N2C(=O)C3ON(c4ccccc4)C(c4ccncc4)C3C2=O)cc1 (stereo not drawn)	?	2.5µM*	-5%	-8%	2%	4%
c1coc(CNc2nc(-c3ccncc3)cs2)c1	-24%[59 µM]	1%	-40%	17%	?	?
CC1=C(c2ccc(C)cc2)S(=O)(=O)NC1=NCCCN1CCN(c2ccc(F)cc2)CC1	?	.	0%	.	.	.
COc1c(O)cc2c(c1O)C1OC(CO)C(O)[C@H](O)[C@H]1OC2=O (stereo partly drawn)	.	4%	.	12%	7%	-3%
Cc1cccc(N(CC(=O)NC2CCCC2)C(=O)CS(=O)CC(=O)Nc2ccc3c(c2)OCO3)c1C (stereo not drawn)	7.9µM*	?	-4%	-12%	2%	-11%
CN(C)C(=O)NC(NC(=S)Nc1ccccc1)C(Cl)(Cl)Cl (stereo not drawn)	?	13µM*	-15%	56µM*	-2%	15%[46 µM]
CC(=O)n1cc([C@@H]2C=C(C(=O)N3CCN(Cc4ccc5c(c4)OCO5)CC3)O[C@H](OCCCCO)C2)c2ccccc21	-2%[59 µM]	1%	9%	-11%	-19%	.
CN1CCN(c2nc3cc(C(F)(F)F)ccc3n3cccc23)CC1	24µM*	-10%	.	?	?	?
COc1ccc(CN(C)C(=S)Nc2ccc(Cl)cc2)cc1	14%	-10%	12%	19%	-4%	.
COc1ccc(CNCc2ccc3ccccc3c2)c(OC)c1	11µM*	.	12%	-13%	.	.
CN=C1S/C(=C\c2ccc(N3CCOCC3)c(F)c2)C(=O)N1C	-5%	-10%	-17%	21%	5%	-6%
Cc1ccc(N=c2c([N+](=O)[O-])nn(-c3ccc4c(c3)OCCO4)n2O)c(Cl)c1	45µM*	?	-23%	-15%	-7%	?
COc1ccc(/C=C/C(=O)NC(=S)NNC(=O)c2ccco2)cc1	13µM*	?	-1%	21%	?	?
COc1ccc(C(C)=O)cc1COC(=O)c1ccc(OCc2c(C)noc2C)cc1	?	7.9µM*	1%	?	-2%	16%
CCCC12CN3CC(C)(CN(C1)C3c1ccc(CC)cc1)C2=O (stereo not drawn)	?	.	2%	.	.	.
CC(C)c1ccc(NC(=S)NNC(=O)c2cccs2)cc1	?	20µM*	-50%	8%	20%	.
Nc1ccc(-c2ccc(N)c([N+](=O)[O-])c2)cc1[N+](=O)[O-]	71µM*	12%	-42%	-1%	0%	-1%[9.22 µM]
O=C(O)CCCN1C(=O)/C(=C\c2ccc(-c3nc4ccccc4s3)o2)SC1=S	.	.	-26%	50µM*	?	.
CCN(CC)C(=O)CSc1nnc(-c2ccccc2)n1N	-27%	-4%	-12%	0%	2%	5%
CCOC(=O)c1cccc(NC(=O)C2CCN(c3nnc(C)c4c(C)n(-c5ccccc5)nc34)CC2)c1	-34%[59 µM]	.	0%	.	.	.
O=C(NNC(=S)NC(=O)c1ccco1)c1ccc(NC(=O)c2ccccc2)cc1	?	-14%	8%	-11%	?	.
CCn1c(CC(=O)Nc2cccc(OC)c2)nnc1SCC(=O)N1CCN(c2ccccc2)CC1	13µM*	5%	-1%	11%	1%	5%
COc1cccc(C(=O)CSc2nnnn2C)c1	?	5%	-9%	50µM*	-1%	-1%
CSCCC1NC2(C(=O)Nc3c(Cl)cccc32)[C@@H]2C(=O)N(C3CCCC3)C(=O)[C@H]12 (stereo partly drawn)	71µM*	?	-4%	22%	0%	2%
SMILES	G9a inh	ALDH1A1 inh	miR-21 act	Sfp PPTase inh	KDM4E inh	Lamin A splicing
COc1cc(C2NC(=O)NC(C)=C2C(=O)OCC2CCCCC2)ccc1O (stereo not drawn)	.	.	-16%	-8%	.	.
CCC(=O)N1CCc2cc(Br)cc(S(=O)(=O)CCC(=O)Nc3ccc(Cl)cc3)c21	-4%[59 µM]	.	6%	.	.	.
O=C(N/N=C/c1cccc(OC(=O)c2cccc(Br)c2)c1)c1ccncc1	2%	.	-3%	5%	.	.
CC[C@H](C)N(C)C(=O)c1cc2ccccc2c(-c2ccccc2Cl)n1	.	-1%	.	18%	4%	.
CN(C)C(CNc1ccc(C(F)(F)F)cc1[N+](=O)[O-])c1ccccc1 (stereo not drawn)	32µM*	.	1%	-11%	.	.
Clc1cccc(-c2nn3c(Cn4cnc5ccccc54)nnc3s2)c1	?	10µM*	-5%	20µM*	-2%	?
COC(=O)c1ccc(CSc2nc3ccccc3s2)o1	3%[59 µM]	-15%	-49%	-12%	0%	-7%
CCOc1ccccc1Nc1nc(-c2sc(NC(=O)c3ccco3)nc2C)cs1	?	-4%	24%	5%	-25%	?
Cc1c2cnn(-c3ccccc3)c(=O)c2c(C)n1C(C)C(=O)Nc1ccccc1C(F)(F)F (stereo not drawn)	-19%[59 µM]	.	8%	.	.	.
O=C(COc1cc(Cl)c(Cl)cc1Cl)Nc1ccc([N+](=O)[O-])cc1Cl	-5%	-4%	-5%	20%	0%	.
Cc1cc(C)nc(SCc2nnc(SCC(N)=O)n2Cc2ccco2)n1	-14%	1%	-7%	1%	6%	3%
O=C(O)CC(CC(=O)Nc1nncs1)c1ccccc1 (stereo not drawn)	-3%[12.7 µM]	1%	-6%	21%	2%	0%
Cc1cc2nc(-c3ccc(SCc4ccc(C(=O)O)cc4)nc3)[nH]c2cc1C	32µM*	?	-46%	22µM*	?	.
Cc1[nH][nH]c(=O)c1C(c1ccc(Cl)cc1)c1c(C)[nH][nH]c1=O	-2%	.	-1%	17%	.	.
Cc1cccc(NS(=O)(=O)c2nnc(NC(=O)C3CCCCC3)s2)c1	8.9µM*!	.	0%	14%	.	6%[46 µM]
